According to PubChem BioAssay:
For some of these results: Measured potencies and affinities stand elsewhere. Active and inactive are the calls of the source. Unless noted, how the calls were made is not given here.

Key:
[1] = antimalarial activity against Dd2 strain (AID 2302;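 active means growth inhibition above 50% at the single 2 µM test dose, taken to imply half-maximal potency below 2 µM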;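 further: 0% = DMSO untreated growth and 100% = chloroquine plus artemisinin killed control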); details: P. falciparum Dd2 in RBCs, LDH growth readout, 72 h; at 2 µM; stronger effect = higher value
[2] = HepG2 cytotoxicity, primary screen, cytotoxicity control for P. falciparum antimalarial project, cell-based, ATP luminescence (AID 2303;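 active means inhibition above 50%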;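 further: 0% = DMSO wells and 100% = digitonin-killed cells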); details: HepG2 viability, 24-48 h, at 10 µM, stronger effect = higher value
[3] = molecular target: L-lactate dehydrogenase (Plasmodium falciparum (isolate CDC / Honduras)) (UniProt Q27743); experiment: PfLDH activity inhibition – cell lysate, 3D7 strain, counter-screen for P. falciparum growth inhibition project (AID 2304);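 further: 0% = vehicle and 100% = reference inhibitor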; details: P. falciparum 3D7 crude extract, LDH APAD/NBT absorbance; at 2 µM; stronger effect = higher value
[4] = inhibition of 3D7 malaria parasite growth – strain 3D7 (AID 2306);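 further: 0% = DMSO wells and 100% = chloroquine plus artemisinin control wells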; details: P. falciparum 3D7 erythrocytic growth, LDH absorbance, 72 h; at 2 µM; stronger effect = higher value
[5] = molecular target: Calcium-dependent protein kinase 1 (Plasmodium falciparum (isolate 3D7)) (UniProt P62344); experiment: PfCDPK1 kinase inhibitors, biochemical, TCAMS library (AID 1159585; cut-off not given, nearly all actives have IC50 up to about 0.98 µM;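 further: inhibitors leave more ATP so luminescence rises with inhibition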); details: recombinant PfCDPK1, Kinase-Glo ATP depletion luminescence
[6] = molecular target: Plasmodium falciparum protein kinase 6 (PK6, PF3D7_1337100) (UniProt Q8IDW1); experiment: PfPK6 kinase inhibitors, biochemical, TCAMS library (AID 1159586); details: recombinant PfPK6, Kinase-Glo ATP depletion luminescence
[7] = molecular target: Protein kinase 7 (PK7), Plasmodium falciparum 3D7 (PF3D7_0213400) (UniProt Q7YTF7); experiment: inhibition of Plasmodium PK7 catalytic activity – biochemical, TCAMS antimalarial set, Kinase-Glo luminescence (AID 1159587); details: recombinant PfPK7, Kinase-Glo ATP depletion luminescence
[8] = molecular target: Calcium-dependent protein kinase 4 (Plasmodium falciparum (isolate 3D7)) (UniProt Q8IBS5); experiment: PfCDPK4 kinase inhibitors, biochemical, TCAMS library (AID 1159588; cut-off not given, nearly all actives have IC50 up to about 0.91 µM); details: recombinant PfCDPK4, Kinase-Glo ATP depletion luminescence
Chain of Calcium-dependent protein kinase 4 (Plasmodium falciparum (isolate 3D7)) (Q8IBS5 whole entry, looked up): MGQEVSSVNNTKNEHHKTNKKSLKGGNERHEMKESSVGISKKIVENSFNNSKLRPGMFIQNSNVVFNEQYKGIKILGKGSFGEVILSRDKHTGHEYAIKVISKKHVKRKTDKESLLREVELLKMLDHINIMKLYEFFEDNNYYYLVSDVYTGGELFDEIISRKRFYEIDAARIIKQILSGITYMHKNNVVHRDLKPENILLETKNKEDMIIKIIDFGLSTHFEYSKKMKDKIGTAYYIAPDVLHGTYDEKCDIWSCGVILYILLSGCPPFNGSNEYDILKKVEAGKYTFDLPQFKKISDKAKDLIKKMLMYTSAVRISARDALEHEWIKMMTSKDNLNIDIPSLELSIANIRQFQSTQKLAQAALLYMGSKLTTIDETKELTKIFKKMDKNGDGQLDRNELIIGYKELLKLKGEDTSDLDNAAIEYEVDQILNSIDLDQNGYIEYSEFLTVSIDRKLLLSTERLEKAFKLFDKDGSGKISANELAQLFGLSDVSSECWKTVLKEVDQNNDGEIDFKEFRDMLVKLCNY

Chain of Protein kinase 7 (PK7), Plasmodium falciparum 3D7 (PF3D7_0213400) (Q7YTF7 1-343): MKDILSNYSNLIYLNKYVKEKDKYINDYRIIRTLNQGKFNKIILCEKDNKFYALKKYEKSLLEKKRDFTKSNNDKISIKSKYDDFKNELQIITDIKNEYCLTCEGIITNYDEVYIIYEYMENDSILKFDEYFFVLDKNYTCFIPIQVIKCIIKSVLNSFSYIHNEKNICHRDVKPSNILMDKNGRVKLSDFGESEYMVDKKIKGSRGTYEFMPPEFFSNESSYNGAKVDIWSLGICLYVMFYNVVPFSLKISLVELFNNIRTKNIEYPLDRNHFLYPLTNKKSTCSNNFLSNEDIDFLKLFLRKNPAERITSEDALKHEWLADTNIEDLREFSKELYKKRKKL
Chain of Calcium-dependent protein kinase 1 (Plasmodium falciparum (isolate 3D7)) (P62344 whole entry, looked up): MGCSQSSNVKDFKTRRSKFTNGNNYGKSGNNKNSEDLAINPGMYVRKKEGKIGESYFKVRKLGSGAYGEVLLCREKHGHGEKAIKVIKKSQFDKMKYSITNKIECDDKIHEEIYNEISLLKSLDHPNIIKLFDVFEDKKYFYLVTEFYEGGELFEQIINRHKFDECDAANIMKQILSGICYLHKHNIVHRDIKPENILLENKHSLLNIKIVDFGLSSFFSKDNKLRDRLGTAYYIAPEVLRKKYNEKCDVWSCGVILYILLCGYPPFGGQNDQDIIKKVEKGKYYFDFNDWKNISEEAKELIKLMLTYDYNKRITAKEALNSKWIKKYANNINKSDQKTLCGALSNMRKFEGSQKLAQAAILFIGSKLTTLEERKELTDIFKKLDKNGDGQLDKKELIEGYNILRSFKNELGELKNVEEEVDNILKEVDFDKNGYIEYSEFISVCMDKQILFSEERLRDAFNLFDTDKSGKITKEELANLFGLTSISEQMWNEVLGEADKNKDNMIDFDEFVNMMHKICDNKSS
Chain of Plasmodium falciparum protein kinase 6 (PK6, PF3D7_1337100) (Q8IDW1 1-305): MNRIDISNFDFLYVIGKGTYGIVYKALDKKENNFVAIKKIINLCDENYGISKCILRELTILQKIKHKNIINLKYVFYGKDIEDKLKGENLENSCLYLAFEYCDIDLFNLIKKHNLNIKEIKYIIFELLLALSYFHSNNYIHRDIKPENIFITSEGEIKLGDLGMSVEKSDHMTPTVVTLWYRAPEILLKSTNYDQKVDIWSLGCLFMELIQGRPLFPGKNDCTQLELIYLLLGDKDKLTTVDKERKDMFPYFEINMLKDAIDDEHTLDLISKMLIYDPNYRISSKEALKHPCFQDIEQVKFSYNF
Chain of L-lactate dehydrogenase (Plasmodium falciparum (isolate CDC / Honduras)) (Q27743 whole entry, looked up): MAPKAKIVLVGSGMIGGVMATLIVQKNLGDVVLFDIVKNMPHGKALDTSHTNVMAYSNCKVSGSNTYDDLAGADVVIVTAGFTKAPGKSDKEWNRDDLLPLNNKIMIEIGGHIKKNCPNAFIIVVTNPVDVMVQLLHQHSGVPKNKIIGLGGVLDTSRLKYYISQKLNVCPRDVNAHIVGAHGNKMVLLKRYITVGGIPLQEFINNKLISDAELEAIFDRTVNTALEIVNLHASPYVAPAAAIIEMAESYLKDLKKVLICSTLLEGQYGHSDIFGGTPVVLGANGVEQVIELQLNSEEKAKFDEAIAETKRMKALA

FC(F)(F)c1ccc2nccc(NN=Cc3cccc(Cl)c3)c2c1
active: growth inhibition [4] 97%
inactive: growth inhibition [1] 2% | inhibition [2] -3% | inhibition [3] -8% | outcome [5] | outcome [6] | outcome [7] | outcome [8]

O=C(Nc1ccc(CCN2CCC(c3nc(COCC(F)(F)F)c(-c4ccccc4)o3)CC2)cc1)c1ccc(F)cc1
active: growth inhibition [4] 86%
inactive: growth inhibition [1] 3% | inhibition [2] 9% | inhibition [3] 3% | outcome [5] | outcome [6] | outcome [7] | outcome [8]

OC(CNCc1ccccc1)c1cc(OCc2ccccc2)cc(OCc2ccccc2)c1 (stereo not given)
active: growth inhibition [1] 76% | growth inhibition [4] 98%
inactive: inhibition [2] -14% | inhibition [3] 3% | outcome [5] | outcome [6] | outcome [7] | outcome [8]

O=C(NC1CCN(c2ncc(C(F)(F)F)cc2Cl)CC1)c1cccs1
inactive: inhibition [2] 15% | inhibition [3] -1% | outcome [5] | outcome [6] | outcome [7] | outcome [8]
active: growth inhibition [1] 65% | growth inhibition [4] 84%

COc1cc2nc(N[C@@H](CO)c3ccccc3)nc(NCc3ccccc3)c2cc1OC
active: growth inhibition [1] 71% | growth inhibition [4] 101%
inactive: inhibition [2] 6% | inhibition [3] 1% | outcome [5] | outcome [6] | outcome [7] | outcome [8]

O=C(NC1CC1)c1cnc(N2CCC(Oc3ccc(Cl)cc3)CC2)c(Cl)c1
inactive: inhibition [2] 12% | inhibition [3] -5% | outcome [5] | outcome [6] | outcome [7] | outcome [8]
active: growth inhibition [1] 75% | growth inhibition [4] 86%

Cc1c(-c2cccc(Br)c2)[nH]c2nc(N)nc(N)c12
inactive: inhibition [2] 8% | inhibition [3] -4% | outcome [5] | outcome [6] | outcome [7] | outcome [8]
active: growth inhibition [1] 61% | growth inhibition [4] 100%

COc1ccc(CNCc2cccc(-c3cccc(-c4nc5c(C)cccc5[nH]4)c3)c2)cc1
inactive: inhibition [2] 31% | inhibition [3] -4% | outcome [5] | outcome [6] | outcome [7] | outcome [8]
active: growth inhibition [1] 60% | growth inhibition [4] 102%

C=CCO[C@@H]1O[C@H](COC(c2ccccc2)(c2ccccc2)c2ccccc2)[C@@H](OC(C)=O)[C@H](OC(C)=O)[C@H]1NC(C)=O
inactive: inhibition [2] -1% | inhibition [3] -1% | outcome [5] | outcome [6] | outcome [7] | outcome [8]
active: growth inhibition [1] 66% | growth inhibition [4] 93%

Cc1cccc2[nH]c(-c3cccc(-c4ccc(NC(=O)COc5ccccc5C(N)=O)cc4)c3)nc12
active: growth inhibition [4] 101%
inactive: growth inhibition [1] 47% | inhibition [2] 18% | inhibition [3] -8% | outcome [5] | outcome [6] | outcome [7] | outcome [8]

Cc1nc(N)nc(N)c1-c1ccc(Br)c([N+](=O)[O-])c1
active: inhibition [2] 64% | growth inhibition [4] 95%
inactive: growth inhibition [1] 2% | inhibition [3] 2% | outcome [5] | outcome [6] | outcome [7] | outcome [8]

CC(C)(C)CNc1noc(-c2sccc2Br)n1
inactive: inhibition [2] 4% | inhibition [3] -7% | outcome [5] | outcome [6] | outcome [7] | outcome [8]
active: growth inhibition [1] 71% | growth inhibition [4] 82%

CC(C)COc1ccc(Cl)cc1Cc1ccc(-c2nc3c(cnc4ccccc43)[nH]2)o1
active: growth inhibition [4] 87%
inactive: growth inhibition [1] 26% | inhibition [2] 21% | inhibition [3] 1% | outcome [5] | outcome [6] | outcome [7] | outcome [8]

CS(=O)(=O)CCNCc1ccc(-c2ccc3c(Nc4ccc(Cl)cc4F)ccnc3c2)o1
active: growth inhibition [1] 98% | growth inhibition [4] 99%
inactive: inhibition [2] 6% | inhibition [3] -3% | outcome [5] | outcome [6] | outcome [7] | outcome [8]

COc1ccc2[nH]c(C(=O)Nc3cccc(-c4ccc(CN(C)C)cc4)c3)cc2c1
active: growth inhibition [4] 100%
inactive: growth inhibition [1] 34% | inhibition [2] 23% | inhibition [3] 3% | outcome [5] | outcome [6] | outcome [7] | outcome [8]

O=C(NCc1ccc(F)cc1)Nc1cccc(-c2ccc(-c3nc4ccc(F)cc4[nH]3)cc2)c1
inactive: inhibition [2] 7% | inhibition [3] -3% | outcome [5] | outcome [6] | outcome [7] | outcome [8]
active: growth inhibition [1] 96% | growth inhibition [4] 101%

CN(C)CCN(C)Cc1ccc(-c2ccc3c(Nc4ccc(F)cc4Cl)ccnc3c2)o1
active: growth inhibition [1] 100% | growth inhibition [4] 101%
inactive: inhibition [2] 31% | inhibition [3] 5% | outcome [5] | outcome [6] | outcome [7] | outcome [8]

CC(C)Nc1nc(NCCc2cnc[nH]2)nc(NCc2ccc(Cl)c(Cl)c2)n1
inactive: growth inhibition [1] -1% | inhibition [2] -3% | inhibition [3] 7% | outcome [5] | outcome [6] | outcome [7] | outcome [8]
active: growth inhibition [4] 88%

CC1CCC2(CC1)N=C(N)N=C(N)N2OCc1cc2ccccc2c2ccccc12 (stereo not given)
inactive: growth inhibition [1] 41% | inhibition [2] 27% | inhibition [3] -2% | outcome [5] | outcome [6] | outcome [7] | outcome [8]
active: growth inhibition [4] 97%

O=c1cc(-c2cccc(C(F)(F)F)c2)nc(Nc2ccc(Cl)c(Cl)c2)[nH]1
active: growth inhibition [1] 97% | inhibition [2] 57% | growth inhibition [4] 97%
inactive: inhibition [3] -2% | outcome [5] | outcome [6] | outcome [7] | outcome [8]
